Consider eight compounds from PubChem BioAssay AID2284349 (EPA ToxCast).

The target in the assay is frog Peroxisome Proliferator-activated Receptor-gamma (PPARg), pparg (gene 397769) (UniProt P37234). In words: ATG_frPPARg_EcoTox2: Attagene TRANS-FACTORIAL EcoTox-2 HepG2 Assay for frog Peroxisome Proliferator-activated Receptor-gamma (PPARg). The method, then:
ATG_EcoTox2 is a cell-based, multiplexed assay created by modifying the existing Attagene TRANS-FACTORIAL system to include a panel of nuclear receptors from some or all the following species: human (Homo sapiens), african clawed frog (Xenopus laevis), rainbow trout (Oncorhynchus mykiss), japanese medaka (Oryzias latipes), and zebrafish (Danio rerio). The ECOTOX2-FACTORIAL format uses HepG2, a human liver cell line, with measurements taken at 24 hours after chemical dosing in a 24-well plate. ATG_frPPARg_EcoTox2 is one of 29 assay components calculated in the ATG_EcoTox2 assay. It is designed to make measurements of mRNA induction, a form of inducible reporter, as detected with fluorescence intensity signals by Reverse transcription polymerase chain reaction (RT-PCR) and Capillary electrophoresis technology.The assay endpoint ATG_frPPARg_EcoTox2 was analyzed in the positive analysis fitting direction relative to DMSO as the negative control and baseline of activity. Using a type of inducible reporter, measures of mRNA for gain-of-signal activity can be used to understand the reporter gene at the transcription factor-level as they relate to the gene PPARg. Furthermore, this assay endpoint can be referred to as a primary readout, because this assay has produced multiple assay endpoints where this one serves a reporter gene function. To generalize the intended target to other relatable targets, this assay endpoint is annotated to the nuclear receptor intended target family, where the subfamily is non-steroidal.
Human liver HepG2 cells are transiently transfected with multiple reporter transcription units (MRTUs) in 6-well plates using FuGene 6 reagent (Roche; 3 ml FuGene/1 mg DNA). The MRTU constructs are regulated by a cis-regulating element (promoter). Each RTU expresses a GAL4-UAS that regulates the transcription of a nearby target reporter gene sequence. A major difference between the CIS and TRANS system is that in CIS activities of endogenous TFs are measured, whereas the TRANS assay evaluates changes in activities of exogenous, chimeric NR-Gal4 proteins. […] At the end of 24 hour incubation, total RNA was isolated using TriZol reagent (Invitrogen). The isolated RNA is then reverse-transcribed using oligo(dT) primer and Mo-MLV reverse transcriptase (Invitrogen) with DNAse I (Ambion) treatment for 30 min. The one-tenth of the produced cDNA was amplified by PCR using Taq DNA polymerase (Invitrogen) and two reporter sequence-specific primers. The PCR products were fluorescently labeled by primer extension with 6-arboxyfluorescein (6-FAM) 5'-labeled reporter sequence-specific primer (2 min at 95 C, 20 s at 68 C and 10 min at 72 C) and these products were digested with 5U of HpaI (New England Biolabs) for 2h at 37 C. The fragments were purified using Qiaquick PCR columns (Qiagen), analyzed on an ABI 3130xL genetic analyzer (Applied Biosystems) with peak positions identified by using a set of X-rhodamine (ROX)-labeled MapMarker1000 molecular weight standards (BioVentures). The raw capillary electrophoresis data was processed using Attagraph software (Attagene).

Each structure is given as a SMILES string. Inconclusive results are not listed. Calls of active or inactive are those of the source. How the source made its calls: active means hit-call score of the fitted dose curve at least 0.9, where 1 is the maximum; inconclusive means response in the unintended direction; inactive means score below 0.9.

Sequence of frog Peroxisome Proliferator-activated Receptor-gamma (PPARg), pparg (gene 397769) (P37234 whole entry, looked up): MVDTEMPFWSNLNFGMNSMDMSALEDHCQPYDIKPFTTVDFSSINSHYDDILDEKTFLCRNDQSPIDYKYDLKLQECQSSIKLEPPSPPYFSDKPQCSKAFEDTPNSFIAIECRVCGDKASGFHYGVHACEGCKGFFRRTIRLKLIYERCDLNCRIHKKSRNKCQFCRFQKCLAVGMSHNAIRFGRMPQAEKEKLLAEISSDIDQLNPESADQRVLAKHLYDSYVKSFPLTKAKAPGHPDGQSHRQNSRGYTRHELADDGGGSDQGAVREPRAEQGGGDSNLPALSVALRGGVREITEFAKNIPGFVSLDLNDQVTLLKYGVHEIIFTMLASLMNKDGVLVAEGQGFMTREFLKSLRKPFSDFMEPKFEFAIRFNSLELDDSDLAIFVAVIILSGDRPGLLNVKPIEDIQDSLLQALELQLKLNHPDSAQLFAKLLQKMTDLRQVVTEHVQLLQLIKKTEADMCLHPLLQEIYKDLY

Take `Cc1cccc(Nc2cc(Cl)nc(SCC(=O)O)n2)c1C`: the compound was classed as inactive.

As to `CC(C)(Oc1ccc(Cl)cc1)C(=O)O`, the call was inactive.

In the case of `C[C@@H]1C[C@H]2[C@@H]3CCC4=CC(=O)C=C[C@]4(C)[C@@]3(F)[C@@H](O)C[C@]2(C)[C@@]1(O)C(=O)COP(=O)(O)O`, the compound was called inactive.

On to `CC(c1cc2ccccc2s1)N(O)C(N)=O` (stereo not drawn), for which the compound was called inactive.

`CC(C)OC(=O)C(C)(C)Oc1ccc(C(=O)c2ccc(Cl)cc2)cc1`: the compound was called inactive.

Turning to `CC(C)(Oc1ccc(CCNC(=O)c2ccc(Cl)cc2)cc1)C(=O)O`, the compound was called inactive.

As to `C=C(c1ccc(C(=O)O)cc1)c1cc2c(cc1C)C(C)(C)CCC2(C)C`, the call was inactive.

As for `Cc1ccc(C)c(OCCCC(C)(C)C(=O)O)c1`, the compound was classed as inactive.
